We go through ten compounds from PubChem BioAssay (NCI).

Experiment [1] can be described thus: NCI Yeast Anticancer Drug Screen. Data for the rad50 strain (AID 155).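 Note: 0% = growth of vehicle-only cultures of the same strain.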 The settings on record: S. cerevisiae rad50 strain growth inhibition, hits give high values. In outline: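 Inhibition values express reduced yeast growth in compound-treated cultures relative to vehicle-treated controls.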
Experiment [2] can be described thus: NCI Yeast Anticancer Drug Screen. Data for the mec2-1 strain (AID 157). Particulars: S. cerevisiae mec2-1 strain, hits give high values. Put shortly: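 Each compound was tested on mec2-1 yeast, a strain altered in DNA damage repair or cell cycle control. Growth inhibition is reported relative to vehicle.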
Experiment [3] is described as follows: NCI Yeast Anticancer Drug Screen. Data for the sgs1 mgt1 strain (AID 161).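 Note: 0% = growth of cultures given vehicle only.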 The settings on record: S. cerevisiae sgs1 mgt1 strain, hits give high values. Put shortly:
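Read-out: growth inhibition vs vehicle controls. Cells: mutant yeast strain deficient in DNA damage repair.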

Experiment [4] can be described thus: NCI Yeast Anticancer Drug Screen. Data for the cln2 rad14 strain (AID 165).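 Note: 0% = growth equal to vehicle treated cultures.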 The settings on record: S. cerevisiae cln2 rad14 strain, hits give high values. Put shortly: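 Test compounds were added to cln2 rad14 yeast cultures; inhibition of growth was then determined by comparison with vehicle treatment.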
The nature of experiment [5]: NCI Yeast Anticancer Drug Screen. Data for the mlh1 rad18 strain (AID 175). Particulars: S. cerevisiae mlh1 rad18 strain growth inhibition, hits give high values. In outline: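 Inhibition values reflect reduced growth of mutant yeast versus vehicle-treated controls following compound exposure; the mutations affect DNA damage repair.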
A short description of experiment [6]: NCI Yeast Anticancer Drug Screen. Data for the bub3 strain (AID 167). The settings on record: S. cerevisiae bub3 mutant strain, hits give high values. Put shortly:
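Steps: expose the mutant yeast strain to compound; grow alongside vehicle-treated cultures; measure growth; express inhibition against the vehicle cultures.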

The mark [7] stands for this setting: at 5.0 µM (retest, dose inferred, filed as 0.5).
[8] abbreviates: at 50.0 µM (retest, dose inferred, filed as 5.0).

This is part of a sample that, as a whole, favours compounds with a hit. Of some 79,000 tested, about 15% had one in any assay. A number with no mark means an inactive call. Activity calls are given as the source filed them. Cut-off read from the data, not from the text of the source: active = growth inhibition above about 70%; inactive = the rest.

With `CCOC(=O)Nc1cc(NC(C)/C(=N/O)c2ccccc2)c([N+](=O)[O-])c(N)n1` (centres undefined), the growth inhibition in experiment [1] (setting [7]) is -18%; in experiment [1] (setting [8]), 97% (active); in experiment [1] (at 50.0 µM) it was 42.6%; in experiment [2] (setting [7]) it was -5%; in experiment [2] (setting [8]), 47%; in experiment [2] (at 50.0 µM), 59.5%. Besides, the growth inhibition in experiment [3] (setting [7]) is 1%; in experiment [3] (setting [8]) it was 69%; in experiment [3] (at 50.0 µM), 47.5%; in experiment [4] (setting [7]) it was -21%; in experiment [4] (setting [8]) it was 98% (active); in experiment [4] (at 50.0 µM), 24.9%. Further, the results for the growth inhibition in experiment [5] (setting [7]), in experiment [5] (setting [8]) and in experiment [5] (at 50.0 µM) were -5%, 82% (active) and 44.2%, respectively.

On to `COc1ccccc1NC(=O)/C(=C\N1C(=O)/C(=C/c2cc(OC)c(OC)c(OC)c2)SC1=S)C(C)=O`, for which the growth inhibition in experiment [1] (setting [7]) was -11%; in experiment [1] (setting [8]) it was 9%; in experiment [1] (at 50.0 µM), 46%; in experiment [2] (setting [7]) it was -12%; in experiment [2] (setting [8]), 14%; in experiment [2] (at 50.0 µM), 13.4%. Also, the growth inhibition in experiment [3] (setting [7]) was -8%; in experiment [3] (setting [8]) it was 35%; in experiment [3] (at 50.0 µM), 74.2% (active); in experiment [4] (setting [7]) it was -28%; in experiment [4] (setting [8]), 7%; in experiment [4] (at 50.0 µM), 8.6%. Further, the growth inhibition is -21% in experiment [6] (setting [7]); -12% in experiment [6] (setting [8]); 27.9% in experiment [6] (at 50.0 µM); -39% in experiment [5] (setting [7]); 25% in experiment [5] (setting [8]); 49.7% in experiment [5] (at 50.0 µM).

Regarding `OC(c1ccccc1)(C(F)(F)F)C(O)(c1ccccc1)C(F)(F)F` (centres undefined), the growth inhibition in experiment [1] (setting [7]) was 77% (active); in experiment [1] (setting [8]) it was 99% (active); in experiment [1] (at 50.0 µM), 94.4% (active); in experiment [2] (setting [7]), 57%; in experiment [2] (setting [8]) it was 99% (active); in experiment [2] (at 50.0 µM), 89.2% (active). Besides, the growth inhibition is 87% (active) in experiment [3] (setting [7]); 99% (active) in experiment [3] (setting [8]); 89.7% (active) in experiment [3] (at 50.0 µM); 57% in experiment [4] (setting [7]); 99% (active) in experiment [4] (setting [8]); 90.5% (active) in experiment [4] (at 50.0 µM). The growth inhibition is 76% (active) in experiment [6] (setting [7]); 99% (active) in experiment [6] (setting [8]); 81.6% (active) in experiment [6] (at 50.0 µM); 85% (active) in experiment [5] (setting [7]); 99% (active) in experiment [5] (setting [8]); 95.5% (active) in experiment [5] (at 50.0 µM).

In the case of `CCCCCCCOC(=O)CSC#N`, the growth inhibition in experiment [1] (setting [7]) is 61%; in experiment [1] (setting [8]), 99% (active); in experiment [1] (at 50.0 µM), 99.2% (active); in experiment [2] (setting [7]), 52%; in experiment [2] (setting [8]), 99% (active); in experiment [2] (at 50.0 µM), 99.3% (active). Also, the growth inhibition in experiment [3] (setting [7]) was 95% (active); in experiment [3] (setting [8]), 99% (active); in experiment [3] (at 50.0 µM), 99% (active); in experiment [4] (setting [7]), 29%; in experiment [4] (setting [8]), 99% (active); in experiment [4] (at 50.0 µM) it was 98.5% (active). The growth inhibition was 90% (active) in experiment [5] (setting [7]), 98% (active) in experiment [5] (setting [8]) and 99.3% (active) in experiment [5] (at 50.0 µM).

On to `Cc1c2ccccc2c(=O)n2c(-c3ccccn3)cccc12`, for which the growth inhibition in experiment [1] (setting [7]) was -47%; in experiment [1] (setting [8]), -14%; in experiment [1] (at 50.0 µM), 46.8%; in experiment [2] (setting [7]) it was -20%; in experiment [2] (setting [8]) it was -16%; in experiment [2] (at 50.0 µM) it was -1.2%. Besides, the growth inhibition is 7% in experiment [3] (setting [7]); -3% in experiment [3] (setting [8]); 77.8% (active) in experiment [3] (at 50.0 µM); 8% in experiment [4] (setting [7]); 26% in experiment [4] (setting [8]); 33.1% in experiment [4] (at 50.0 µM). The growth inhibition in experiment [5] (setting [7]) was -43%; in experiment [5] (setting [8]), 31%; in experiment [5] (at 50.0 µM), -6.4%.

For the compound `COC(=O)CCCCCCCCCCC(=O)O`, the growth inhibition in experiment [1] (setting [7]) is -3%; in experiment [1] (setting [8]), -4%; in experiment [1] (at 50.0 µM), 2.45%; in experiment [2] (setting [7]), -1%; in experiment [2] (setting [8]), -2%; in experiment [2] (at 50.0 µM), -11.6%. Further, the growth inhibition in experiment [3] (setting [7]) is -2%; in experiment [3] (setting [8]) it was 4%; in experiment [3] (at 50.0 µM) it was -9.55%; in experiment [6] (setting [7]), -4%; in experiment [6] (setting [8]), -9%; in experiment [6] (at 50.0 µM), 38.6%. In addition, the growth inhibition in experiment [5] (setting [7]) is -2%; in experiment [5] (setting [8]) it was 2%; in experiment [5] (at 50.0 µM), -6.6%.

For `O=C1NC(=Nc2ccccc2)C(=Nc2ccccc2)N1c1ccccc1`, the growth inhibition is -8% in experiment [1] (setting [7]); 99% (active) in experiment [1] (setting [8]); 87.8% (active) in experiment [1] (at 50.0 µM); -7% in experiment [2] (setting [7]); 98% (active) in experiment [2] (setting [8]); 90.8% (active) in experiment [2] (at 50.0 µM). Moreover, the growth inhibition in experiment [3] (setting [7]) is -7%; in experiment [3] (setting [8]), 99% (active); in experiment [3] (at 50.0 µM), 85.6% (active); in experiment [4] (setting [7]) it was -33%; in experiment [4] (setting [8]), 94% (active); in experiment [4] (at 50.0 µM), 85.8% (active). Further, the growth inhibition in experiment [5] (setting [7]) is -2%; in experiment [5] (setting [8]), 99% (active); in experiment [5] (at 50.0 µM), 85.9% (active).

In the case of `O=c1[nH]c(CN2CCCCC2)nn1-c1ccccc1`, the growth inhibition is -1% in experiment [1] (setting [7]); 3% in experiment [1] (setting [8]); 8.25% in experiment [1] (at 50.0 µM); 0% in experiment [2] (setting [7]); 3% in experiment [2] (setting [8]); 10.1% in experiment [2] (at 50.0 µM). The growth inhibition in experiment [3] (setting [7]) is -1%; in experiment [3] (setting [8]), 1%; in experiment [3] (at 50.0 µM), 9.75%; in experiment [4] (setting [7]), 4%; in experiment [4] (setting [8]) it was -1%; in experiment [4] (at 50.0 µM), 69.4%. The growth inhibition in experiment [5] (setting [7]) was -2%; in experiment [5] (setting [8]) it was 1%; in experiment [5] (at 50.0 µM) it was 2.45%.

Consider `CC1c2cc(c3c(c2O)CN([C@@H](C)C2CCCCC2)CO3)C(C)c2cc(c3c(c2O)CN([C@@H](C)C2CCCCC2)CO3)C(C)c2cc(c3c(c2O)CN([C@@H](C)C2CCCCC2)CO3)C(C)c2cc1c1c(c2O)CN([C@@H](C)C2CCCCC2)CO1` (some centres undefined), for which the growth inhibition in experiment [1] (setting [7]) is -3%; in experiment [1] (setting [8]), -5%; in experiment [1] (at 50.0 µM) it was 36.6%; in experiment [2] (setting [7]), -1%; in experiment [2] (setting [8]), -28%; in experiment [2] (at 50.0 µM), 2.9%. The growth inhibition in experiment [3] (setting [7]) is -3%; in experiment [3] (setting [8]) it was -10%; in experiment [3] (at 50.0 µM), 42.9%; in experiment [4] (setting [7]) it was -2%; in experiment [4] (setting [8]), -44%; in experiment [4] (at 50.0 µM) it was 30.8%. In addition, the values for the growth inhibition in experiment [5] (setting [7]), in experiment [5] (setting [8]) and in experiment [5] (at 50.0 µM) were -6%, -16% and 47.3%, respectively.

`CCc1cccc(C(C)(C)C)c1NC(=S)/N=C/C(C(=O)c1ccccc1)=C(\O)c1ccccc1`: the growth inhibition in experiment [1] (setting [7]) is -4%; in experiment [1] (setting [8]), 70% (active); in experiment [1] (at 50.0 µM), 77.2% (active); in experiment [2] (setting [7]), -11%; in experiment [2] (setting [8]), 66%; in experiment [2] (at 50.0 µM) it was 55.3%. Further, the growth inhibition is -10% in experiment [3] (setting [7]); 43% in experiment [3] (setting [8]); 68.9% in experiment [3] (at 50.0 µM); -13% in experiment [4] (setting [7]); 45% in experiment [4] (setting [8]); 48.1% in experiment [4] (at 50.0 µM). Also, the growth inhibition is -12% in experiment [6] (setting [7]); 48% in experiment [6] (setting [8]); 80.3% (active) in experiment [6] (at 50.0 µM); -4% in experiment [5] (setting [7]); 65% in experiment [5] (setting [8]); 75.6% (active) in experiment [5] (at 50.0 µM).
